In PubChem BioAssay (NCATS):
Inconclusive results are not listed. Calls of active or inactive are those of the source. Calls come from the whole dose curve; as a rule, active = well fitted curve in the direction sought with a large enough effect; inconclusive = small, poorly fitted or top-dose-only effect, or another doubt; inactive = no such curve, though single readings can be large; an effect the other way counts as inactive or inconclusive.

Columns and labels:
[1] = BET inhibitor-based combinations targeting novel dependencies in MECOM-rearranged (r) AML: SET-2 cell line (AID 2202231); conditions: SET-2 AML cells viability, CellTiter-Glo luminescence, 48 h; viability: hits give low values, concentration not given here; note: nearly all actives have a fitted effect of over 35% in size;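 for viability: plate controls were DMSO treated cells for no effect and wells without cells for full effect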
Procedure, shortened: (§1)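 Readout: CellTiter-Glo luminescence. Exposure: 48 h, 11 concentrations, 500 cells/well. Metric: AUC and within-line Z-AUC after DMSO/empty-well normalization.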

[2] = BET inhibitor-based combinations targeting novel dependencies in MECOM-rearranged (r) AML: MV-4-11 cell line (AID 2202233); note: nearly all actives have a fitted effect of over 45% in size
Procedure, shortened: (§2)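 Seeding density was 500 cells/well, and drug exposure lasted 48 hr under standard culture conditions. Read-out used CellTiter-Glo reagent with a 15 min room-temperature incubation before luminescence measurement; AUC and Z-AUC summarize the normalized responses.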

[3] = BET inhibitor-based combinations targeting novel dependencies in MECOM-rearranged (r) AML: HNT-34 cell line (AID 2202234); note: nearly all actives have a fitted effect of over 35% in size
Procedure, shortened: as §2

[4] = BET inhibitor-based combinations targeting novel dependencies in MECOM-rearranged (r) AML: UCSD-AML1 cell line (AID 2202235); note: nearly all actives have a fitted effect of over 40% in size
Procedure, shortened: as §2

[5] = BET inhibitor-based combinations targeting novel dependencies in MECOM-rearranged (r) AML: AML-191 cell line (AID 2202236; note: nearly all actives have a fitted effect of over 35% in size)
Procedure, shortened: as §1

[6] = BET inhibitor-based combinations targeting novel dependencies in MECOM-rearranged (r) AML: AML-194 cell line (AID 2202237; note: nearly all actives have a fitted effect of over 40% in size)
Procedure, shortened: as §1
Potency is the fitted concentration of half-maximal effect.

N=C1S/C(=C\c2ccc(-c3ccc4c(c3)C(=O)NC4=O)o2)C(=O)N1c1ccc(Br)cc1
inactive: viability [1] 117% | Potency [2] | Potency [3] | Potency [4] | Potency [5] | Potency [6]

CC(C)(O)CNc1ncc(-c2ccnc(Nc3ccncc3)n2)c(CC2CC2)n1
active: Potency [1] 18.6 µM | Potency [2] 5.9 µM | Potency [3] 9.34 µM | Potency [4] 14.8 µM | Potency [5] 13.2 µM | Potency [6] 16.6 µM

COc1ccc(/C=C\c2cc(OC)c(OC)c(OC)c2)cc1O
active: Potency [1] 0.0148 µM | Potency [2] 0.0132 µM | Potency [4] 0.0118 µM | Potency [5] 0.0132 µM

CC(=O)OCC(=O)[C@@]12OC(C)(C)O[C@@H]1C[C@H]1[C@@H]3C[C@H](F)C4=CC(=O)C=C[C@]4(C)[C@@]3(F)[C@@H](O)C[C@@]12C
inactive: viability [1] 105% | Potency [2] | Potency [4] | Potency [5]

CC(C)OC(=O)[C@H](C)N[P@](=O)(OC[C@H]1O[C@@H](n2ccc(=O)[nH]c2=O)[C@](C)(F)[C@@H]1O)Oc1ccccc1
inactive: viability [1] 107% | Potency [2] | Potency [3] | Potency [4] | Potency [5] | Potency [6]

COc1cc(F)ccc1-c1ncnc(Nc2cccc(CS(C)(=N)=O)c2)n1 (stereo not given)
active: Potency [1] 1.32 µM | Potency [2] 0.742 µM | Potency [4] 0.833 µM | Potency [5] 0.662 µM | Potency [6] 0.934 µM

COC(=O)[C@H](CCCN=C(N)N)NS(=O)(=O)c1ccc(C)cc1
inactive: viability [1] 112% | Potency [2] | Potency [3] | Potency [4] | Potency [5] | Potency [6]

O=C(c1ccc(Nc2nc(C3CC3)cn3c(-c4cn[nH]c4)cnc23)c(F)c1)N1CCOCC1
inactive: viability [1] 57.2%
active: Potency [2] 1.18 µM | Potency [3] 5.25 µM | Potency [5] 20.9 µM

O=C(O)CCC=CCC[C@@H]1[C@H](N2CCCCC2)[C@@H](O)C[C@@H]1OCc1ccc(-c2ccccc2)cc1
active: Potency [1] 1.18 µM
inactive: Potency [2] | Potency [4] | Potency [5] | Potency [6]

CC(C)(C)c1nc2c3cc[nH]c(=O)c3c3cc(F)ccc3c2[nH]1
active: Potency [1] 1.18 µM | Potency [2] 1.18 µM | Potency [4] 0.235 µM | Potency [5] 0.662 µM

C[C@@]12O[C@@H](C[C@]1(O)CO)n1c3ccccc3c3c4c(c5c6ccccc6n2c5c31)CNC4=O
active: Potency [1] 0.417 µM | Potency [2] 0.0118 µM | Potency [4] 0.118 µM | Potency [5] 0.0525 µM

CN(C)CC[C@H](CSc1ccccc1)Nc1ccc(S(=O)(=O)NC(=O)c2ccc(N3CCN(Cc4ccccc4-c4ccc(Cl)cc4)CC3)cc2)cc1[N+](=O)[O-]
active: Potency [1] 10.5 µM | Potency [2] 0.263 µM | Potency [4] 2.95 µM | Potency [5] 2.35 µM | Potency [6] 1.86 µM

O=C1OC2(CCC(C(=O)Nc3ccn(-c4ccccc4F)n3)CC2)c2cnccc21 (stereo not given)
inactive: viability [1] 90.4% | Potency [4]
active: Potency [2] 3.32 µM | Potency [5] 18.6 µM

CCN1CCN(Cc2ccc(-c3cc4c(N[C@H](C)c5ccccc5)ncnc4[nH]3)cc2)CC1
active: Potency [1] 23.5 µM | Potency [2] 2.63 µM | Potency [3] 2.63 µM | Potency [5] 18.6 µM | Potency [6] 26.3 µM

CC[C@@]1(O)C(=O)OCc2c1cc1n(c2=O)Cc2c-1nc1cc(F)c(C)c3c1c2[C@@H](N)CC3
active: Potency [1] 0.0037 µM | Potency [2] 0.0042 µM | Potency [3] 0.003 µM | Potency [4] 0.0042 µM | Potency [5] 0.0083 µM | Potency [6] 0.0037 µM

Cc1ccc(-n2[nH]c(C)c(N=Nc3cccc(-c4cccc(C(=O)O)c4)c3O)c2=O)cc1C
inactive: viability [1] 109% | Potency [2] | Potency [3] | Potency [6]

N#CC(c1ccnc(NCCc2cccnc2)n1)c1nc2ccccc2s1 (stereo not given)
active: Potency [1] 18.6 µM | Potency [2] 6.61 µM | Potency [3] 14.8 µM | Potency [4] 18.6 µM | Potency [6] 18.6 µM

COc1ccccc1C(=O)Nc1cc2c(cc1N1CCNC[C@H]1C)n(C)c(=O)n2C
inactive: viability [1] 103% | Potency [4]
active: Potency [2] 5.9 µM

CC#Cc1cncc(-c2ccc3c(c2)[C@@]2(N=C(C)C(N)=N2)C2(CCC(OC)CC2)C3)c1 (stereo not given in full)
active: Potency [2] 18.6 µM
inactive: viability [1] 107% | Potency [3] | Potency [6]

CC[C@@]1(O)C(=O)OCc2c1cc1n(c2=O)Cc2c-1nc1ccccc1c2CCNC(C)C
active: Potency [1] 0.0166 µM | Potency [2] 0.0042 µM | Potency [4] 0.0074 µM | Potency [5] 0.0118 µM | Potency [6] 0.0132 µM

CCOCOC[C@H](C[C@H](C)C(=O)NO)NC(=O)c1ccc(Oc2ccccc2)cc1
active: Potency [3] 26.3 µM
inactive: viability [1] 117% | Potency [2] | Potency [4] | Potency [6]
